For 14 compounds, growth results are on record in PubChem BioAssay (NCI).

Compounds without any hit were thinned out: in the full panel of roughly 83,000, 20% have a hit.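 A percent growth of 40 corresponds to 60% growth inhibition; 0 means no net growth; -100 means all cells died. Active threshold: below 10.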 Values without a mark were called inactive. Active and inactive are the calls of the source.

Holding throughout (assay): NCI-60 one-dose screen, 48 h (100 = growth as untreated, 0 = no growth, -100 = all killed)
Conditions in all cases: 10 µM

The test system of test [1] is K-562 leukemia.
Test [2] has as its system MALME-3M melanoma.
In test [3] the test system is MDA-MB-231 breast.
Test [4] relates to RXF 393 renal.
The test system of test [5] is SF-268 CNS.
Test [6] concerns SF-295 CNS.
For test [7], the system named is SF-539 CNS.
The subject of test [8] is UACC-257 melanoma.
The subject of test [9] is M14 melanoma.
Test [10] relates to HCT-15 colon.

With `O=C(O)CCCCSc1ncnc2nc[nH]c12`, the growth is 102% in test [1]; 96.2% in test [2]; 113% in test [3]; 105% in test [4]; 98.9% in [5]; 101% in test [6]. In addition, the growth in [7] is 102%; in test [8], 99.6%; in [9], 103%; in [10], 102%.
`O=C(Nc1ccc(OS(=O)(=O)c2ccccc2)cc1)C12CC3CC(CC(C3)C1)C2`: the growth was 13% in test [1]; 55.8% in test [2]; 19.9% in test [3]; 26.8% in [4]; 78.6% in test [5]; 45.6% in test [6]. In addition, the growth is 19.7% in test [7], 37.8% in [8], 47.2% in test [9] and 29.9% in test [10].
For the compound `S=C1SCC(c2ccccc2)S1` (stereo not given), the growth in test [1] is 106%; in test [2] it was 118%; in test [3], 107%; in [4], 105%; in [5], 111%; in test [6], 117%. The growth is 95.7% in test [7], 89.6% in test [8], 113% in test [9] and 100% in test [10].
`Clc1ccc(Sc2nc(NC3CC3)nc(Sc3ccc(Cl)cc3)n2)cc1`: the growth is 75.2% in test [1]; 80.7% in [2]; 81.1% in [3]; 79.1% in test [4]; 79.3% in test [5]; 67.4% in test [6]. Besides, the growth in [7] is 95%; in [8] it was 89.6%; in test [9], 86.2%; in test [10], 71.3%.
For the compound `COc1ccccc1CNCCCN1C(=O)c2ccc3c4c(ccc(c24)C1=O)C(=O)N(CCCN)C3=O`, the growth in [1] is -22.7% (active); in test [2] it was -94.1% (active); in [3] it was 3.16% (active); in test [4], -56% (active); in test [5], -22.1% (active); in test [6], -2.42% (active). Further, the growth was -87.3% (active) in test [7], -91.9% (active) in test [8], -62% (active) in test [9] and -30.8% (active) in test [10].
Consider `Cc1ccc(C(=O)N2C/C(=C/c3ccccc3)C(=O)/C(=C/c3ccccc3)C2)cc1`, for which the growth in test [1] was 5.67% (active); in [2], 60.3%; in [3], 53.4%; in [4], 31.3%; in [5], 66.4%; in [6], 56.1%. Besides, the growth in test [7] is 87.2%; in test [8], 80.1%; in [9] it was 18.2%; in [10], 24.5%.
`CCN(CC)CCSCCN(CC)CC`: the growth in [1] was 100%; in test [2], 106%; in test [3] it was 118%; in [4], 104%; in test [5], 106%; in test [6], 101%. Also, the growth in test [7] was 97%; in test [8] it was 97.6%; in test [9], 111%; in [10], 97.9%.
On to `COc1ccc(N=C2C(=Nc3ccc(OC)cc3)N(c3ccc(N(C)C)cc3)C(=S)N2c2ccc(OC)cc2)cc1`, for which the growth in test [1] is 61.9%; in test [2], 72.9%; in [3], 90.2%; in [4], 106%; in test [5], 90.2%; in test [6], 2.47% (active). Besides, the growth in test [7] is 54.2%; in test [8], 76.1%; in [9], 65.3%; in [10] it was 74.4%.
As for `CCCCCCN1CCN(Cc2ccc(N(CC)CC)cc2)C(=O)C1=O`, the growth was 11.7% in test [1]; 10.1% in [2]; 44.4% in test [3]; 7.71% (active) in test [4]; 42.5% in test [5]; 11.8% in test [6]. Also, the growth in test [7] was -1.86% (active); in test [8], 33.7%; in test [9], 9.15% (active); in [10] it was 41.5%.
For `Nc1nc(N)c2c(ccc3nccc32)[nH]1`, the growth was 16.6% in [1]; 58.7% in [2]; 73.5% in test [3]; 56.5% in [4]; 46.6% in [5]; 34.4% in test [6]. Further, the growth in test [7] is 57.9%; in [8] it was -9.73% (active); in test [9], 28.7%; in [10], 46.9%.
For the compound `COc1cc(-c2cc(/C=C3\C(=O)Nc4cc(Cl)ccc43)[nH]n2)cc(OC)c1OC`, the growth in test [1] was 23.4%; in test [2] it was -22.9% (active); in test [3], 34.2%; in test [4] it was 75.3%; in [5], 56.7%; in test [6], 32.6%. Moreover, the growth is 48.9% in test [7], 78% in test [8], 19.6% in test [9] and 13.6% in [10].
As to `CNc1ccc(CSc2ccc(C)cc2)cc1`, the growth in test [1] is 119%; in test [2] it was 94.4%; in [3], 33.4%; in test [4], 64.2%; in test [5], 69.6%; in test [6], 103%. Also, the growth in test [7] was 56.3%; in test [8], 93%; in [9], 84.7%; in [10] it was 89.2%.
Take `O=c1[nH]c2ccc(Cl)cc2c2ccccc12`: the growth in test [1] was 110%; in test [2], 60.7%; in test [3] it was 78.2%; in test [4], 61.1%; in test [5], 79.4%; in test [6], 97.9%. The growth in test [7] is 80.1%; in test [8], 105%; in [9], 94.7%; in [10], 93.3%.
For the compound `CCOC1(OCC)OC(c2ccccc2)=C(C#N)C(/C=C\c2ccccc2)C1(OCC)OCC` (stereo not given), the growth in [1] was 73.3%; in test [2], 73.7%; in test [3], 85.1%; in test [4], 60.1%; in test [5] it was 79.8%; in test [6], 94.1%. In addition, the growth is 100% in test [7], 81% in test [8], 78% in test [9] and 81.7% in test [10].
